This is an account of results in ChEMBL document CHEMBL4808148, “HDAC6 screening dataset using tau-based substrate in an enzymatic assay yields selective inhibitors and activators” (2021).

Screen size: about 5,600 compounds; about 390 (7%) showed an effect of 50% or more. The sample as a whole holds a higher share of strong results than the screen did. Starred links: 1 amine or outer side, 2 acyl side, 3 side chain; linkers in the order of their positions; H or OH if unused. Positions of bridges follow the written chain, without caps; N, C: chain ends. Non-standard residues stand in square brackets, D forms with d. Residues, ends and D or L forms follow the SMILES beside them. *: point of attachment. pTerphenylCO(4''-OnC5H11) = CCCCCOc1ccc(-c2ccc(-c3ccc(C(=O)*)cc3)cc2)cc1; Orn(4R-OH,5R-OH) = O=C([C@H](C[C@@H](O)[C@@H](O)N[*:3])N[*:1])[*:2]; hTyr(3S-OH,4S-OH) = N[C@H](C(=O)O)[C@H](O)[C@@H](O)c1ccc(O)cc1; Pro(3S-OH,4S-Me) = C[C@H]1CN[C@H](C(=O)O)[C@H]1O; Hyp = O=C(O)[C@@H]1C[C@@H](O)CN1

This experiment deals with T1, Protein deacetylase HDAC6 (Homo sapiens) (UniProt Q9UBN7).
T1 sequence (whole entry): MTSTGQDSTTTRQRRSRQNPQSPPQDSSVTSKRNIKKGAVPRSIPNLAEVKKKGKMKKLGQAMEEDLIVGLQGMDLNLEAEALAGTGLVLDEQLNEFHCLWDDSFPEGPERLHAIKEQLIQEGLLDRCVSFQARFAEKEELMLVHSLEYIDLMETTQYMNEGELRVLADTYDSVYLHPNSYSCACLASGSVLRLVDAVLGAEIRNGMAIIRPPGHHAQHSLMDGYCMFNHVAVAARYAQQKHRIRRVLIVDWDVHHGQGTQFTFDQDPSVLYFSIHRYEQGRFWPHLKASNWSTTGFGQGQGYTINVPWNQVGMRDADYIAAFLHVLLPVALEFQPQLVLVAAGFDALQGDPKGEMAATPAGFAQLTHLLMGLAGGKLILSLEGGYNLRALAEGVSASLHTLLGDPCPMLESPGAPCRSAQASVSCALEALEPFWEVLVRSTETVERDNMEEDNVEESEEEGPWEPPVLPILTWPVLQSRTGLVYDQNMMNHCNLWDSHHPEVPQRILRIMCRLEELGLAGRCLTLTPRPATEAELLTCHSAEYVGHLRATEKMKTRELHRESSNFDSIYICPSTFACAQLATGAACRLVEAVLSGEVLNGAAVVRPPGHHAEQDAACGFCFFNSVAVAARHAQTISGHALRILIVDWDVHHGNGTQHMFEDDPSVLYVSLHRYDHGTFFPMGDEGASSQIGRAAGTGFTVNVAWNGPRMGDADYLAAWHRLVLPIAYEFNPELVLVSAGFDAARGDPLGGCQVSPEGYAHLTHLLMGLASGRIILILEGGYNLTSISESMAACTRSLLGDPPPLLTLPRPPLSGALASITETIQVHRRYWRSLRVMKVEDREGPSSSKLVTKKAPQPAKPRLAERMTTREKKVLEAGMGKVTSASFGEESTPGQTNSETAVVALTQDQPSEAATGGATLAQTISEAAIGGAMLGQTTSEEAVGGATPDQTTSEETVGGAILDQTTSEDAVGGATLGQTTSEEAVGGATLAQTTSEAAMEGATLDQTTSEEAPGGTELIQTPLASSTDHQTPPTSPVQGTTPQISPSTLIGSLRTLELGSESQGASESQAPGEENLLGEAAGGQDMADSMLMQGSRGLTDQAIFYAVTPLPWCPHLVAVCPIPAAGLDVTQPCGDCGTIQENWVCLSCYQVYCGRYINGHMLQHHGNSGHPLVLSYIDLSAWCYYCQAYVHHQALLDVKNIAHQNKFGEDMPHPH
Conditions: at 10 µM.

The inhibition is the change of the read-out against control, counted positive when it falls.

Consider `CCCCCOc1ccc(-c2ccc(-c3ccc(C(=O)N[C@H]4C[C@@H](O)[C@@H](O)NC(=O)[C@@H]5[C@@H](O)[C@@H](C)CN5C(=O)[C@H]([C@@H](C)O)NC(=O)[C@H]([C@H](O)[C@@H](O)c5ccc(O)cc5)NC(=O)[C@@H]5C[C@@H](O)CN5C(=O)[C@H]([C@@H](C)O)NC4=O)cc3)cc2)cc1` ({pTerphenylCO(4''-OnC5H11)}-[Orn(4R-OH,5R-OH)]T[Hyp][hTyr(3S-OH,4S-OH)]T[Pro(3S-OH,4S-Me)]; lactam 1-C), for which the inhibition amounted to 16.9%.

For `Cc1cc(NC(=O)C(c2ccccc2)N2CCCc3ccccc32)no1` (centres undefined), the inhibition stood at 6.26%. The figure for `Cc1cccc2c1CC[C@H](CN1CCC(c3c(Cl)cccc3Cl)CC1)C[C@@H]2O` is -4.44%; for `CS(=O)(=O)c1ccc(-c2cn3ccccc3n2)cc1` it is 99.6%. For `CN(C)c1ccc(C(=O)NCCCCCCC(=O)NO)cc1`, the inhibition is 102%. The same measure for `COc1cc(C(=O)NCCCCCC(=O)O)cc(OC)c1OC`: 0.73%; for `C[C@H](N)C(=O)N[C@@H](CCC(N)=O)C(=O)O` (H-Ala-Gln-OH): -3.39%; for `O=C1c2ccccc2CCC1CNCCc1ccc(O)cc1` (centres undefined): 4.32%. As to `CC(=O)[C@]1(N)Cc2c(O)c3c(c(O)c2[C@@H](O[C@H]2C[C@H](O)[C@H](O)CO2)C1)C(=O)c1ccccc1C3=O`, the inhibition came out at 18.4%. The figure for `CS(=O)(=O)c1ccc(-c2cnc(N)c(C(=O)Nc3ccccc3)n2)cc1` is 6.2%; for `OC(CNc1ccccc1)Cn1c2ccc(Br)cc2c2cc(Br)ccc21` (centres undefined) it is -9.16%. The figure for `CCOC(=O)c1ccccc1OC(N)=O` is 7.12%. Regarding `FCc1ccc(OCCOc2ccc(Cl)cc2Cl)c(Cl)n1`, the inhibition is 61.7%. On to `Cc1nc(-c2cccnc2)sc1C(=O)Nc1ccccc1-c1cn2c(CN3CCOCC3)csc2n1`, for which the inhibition was determined as 11.9%. The figure for `O=C(O[C@@H]1Cc2c(O)cc(O)cc2O[C@@H]1c1cc(O)c(O)c(O)c1)c1cc(O)c(O)c(O)c1` is 11.9%; for `Cc1cc(-c2cc(OC(=O)c3ccccc3)ccc2Cl)cc2nnc(Nc3ccc(OCCN4CCCC4)cc3)nc12` it is -4.96%; for `O=C1C[C@@H](c2ccc(O)cc2)Oc2cc(O)cc(O)c21` it is 73.8%.

Consider `O=C(OCCO)c1ccccc1O`, for which the inhibition was determined as 5.24%. With `COc1cc(O)cc([C@@H]2CC(=O)c3c(O)cc(O[C@@H]4O[C@H](CO)[C@@H](O)[C@H](O)[C@H]4O[C@@H]4O[C@@H](C)[C@H](O)[C@@H](O)[C@H]4O)cc3O2)c1`, the inhibition is 5.67%.

Turning to `COc1cc(-c2ccc(/N=N/c3ccc4c(S(=O)(=O)O)cc(S(=O)(=O)O)c(N)c4c3O)c(OC)c2)ccc1/N=N/c1ccc2c(S(=O)(=O)O)cc(S(=O)(=O)O)c(N)c2c1O`, the inhibition is 69.8%. As for `COc1cc2c(Oc3ccc4[nH]c(C)cc4c3F)ccnc2cc1OCC1(N)CC1`, the inhibition turned out to be 54.9%. On to `CN1C(=O)N(c2ccc(C#N)c(C(F)(F)F)c2)C(=O)[C@]1(CO)c1ccccc1`, for which the inhibition was 40.5%. The same measure for `O=C(Oc1ccccc1)c1ccccc1O`: 77.2%; for `CC(=O)O[C@@H]1CC[C@@]2(C)[C@@H](CC[C@]3(C)[C@@H]2C(=O)C=C2[C@@H]4[C@@H](C)[C@H](C)CC[C@]4(C)CC[C@]23C)[C@@]1(C)C(=O)O`: -8.47%. Consider `O=C1C2CC3CC1CC(O)(C3)C2`, for which the inhibition came out at 26.7%. The same measure for `Cc1ccnc2c1CCCC2C(N)=S` (centres undefined): -0.81%; for `CN(C)CCCSc1ccccc1NC(=O)/C=C/c1ccccc1`: 97.2%; for `O=[N+]([O-])c1ccc(Cl)c([N+](=O)[O-])c1`: 15.2%. The figure for `CN1c2c(oc(=O)n(-c3ccccn3)c2=O)-c2ccccc2S1(=O)=O` is 16.6%. The figure for `O=C1NC(=O)/C(=C\c2ccc(-c3ccc(F)cc3)o2)S1` is 60.3%; for `CCc1noc(C)c1-c1[nH]c2ccccc2c1C(O)CN(C)C` (centres undefined) it is 3.93%; for `CC(=O)NS(=O)(=O)c1ccc(NC(=O)c2ccccc2C(=O)O)cc1` it is -8.72%. As to `Cc1ccc(-n2nc(C(C)(C)C)cc2NC(=O)NCc2cc(F)ccc2Oc2ccc3c(cnn3CCO)c2)cc1`, the inhibition was 30.6%. As for `Cc1ccc(C23CNCC2C3)cc1` (centres undefined), the inhibition was -3.02%. In the case of `COc1ccc(N2CCOCC2)c2sc(NC(=O)N3CCC(C)(O)CC3)nc12`, the inhibition is 2.18%. For the molecule `O=C(O)c1ccccc1S`, the inhibition turned out to be 17.6%. For the molecule `[O-][n+]1ccccc1S`, the inhibition is 22.8%. The same measure for `O=C1C2CC=CCC2C(=O)N1SC(Cl)(Cl)Cl` (centres undefined): 59.5%. Turning to `CC(CN(C)C)CN1c2ccccc2Sc2ccc(C#N)cc21` (centres undefined), the inhibition is 7.25%. The figure for `Cc1cc2c(F)c(Oc3ncnn4cc(OC[C@@H](C)OC(=O)[C@H](C)N)c(C)c34)ccc2[nH]1` is 48.1%; for `O=C(O)c1ccccc1C(=O)Nc1ccc(-c2ccccc2)cc1` it is 68%; for `Cc1cc(Nc2cc(C)c(C#N)c(N[C@@H](C)CCCC(C)(C)O)n2)n[nH]1` it is 27.9%. The same measure for `O=C(CNC(=O)c1ccc(Cl)cc1)NO`: 42.6%. The same measure for `NS(=O)(=O)c1ccc2c(c1)C1C=CCC1C(c1ccc(Br)cc1)N2` (centres undefined): 8.71%; for `CCOc1c2c(c(OCC)c3ccccc13)C(=O)N(c1ccc(CC(=O)NS(=O)(=O)c3ccccc3)cc1)C2`: 3.49%. As to `CCN(CC)CCOc1ccccc1C(=O)CCc1ccccc1`, the inhibition is 2.33%. As for `COc1cc(O)c(C(=O)c2ccccc2)cc1S(=O)(=O)O`, the inhibition stood at -4.32%. For the molecule `Cc1oc(=O)oc1COC(=O)C1=C([C@H]2CCCO2)S[C@@H]2[C@@H]([C@@H](C)O)C(=O)N12`, the inhibition amounted to 31.1%. Consider `CN(C)[C@@H]1CCc2[nH]c3ccc(NC(=O)c4ccc(F)cc4)cc3c2C1`, for which the inhibition was determined as 6.78%.
